Screening results (PubChem)
Only some compounds are listed: those with a hit (about 3.8% of all), similar ones and a draw of the others.
A549 viability: A549 cytotoxicity, counter-screen for Nrf2 inhibitors; A549 ARE-Fluc cells, CellTiter-Fluor viability, 18-24 h; Potency, µM (highest dose often 46 µM), for the others: at the highest dose activity change, negative = cytotoxicity, most hits filed as inhibitors; 390,000 tested, 0.16% active; AID 504648; also: % is scaled to controls: 0 for no effect and ±100 for the full control effect
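Cytotoxicity counterscreen: CellTiter-Fluor fluorescence was measured in A549 ARE_Fluc cells after 18-24 h of compound exposure in a concentration series. The subsequent BugLite luminescent read reports ARE-luciferase activity.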
Nrf2 inh: inhibitors of Nrf2 signaling | Potency, µM (doses to about 46 µM), without a hit: at the highest dose activity change, negative = inhibition, usual class: inhibitors | 360,000 tested, 2.1% active | A549 ARE-Fluc reporter, luciferase luminescence, 18-24 h; also: % is scaled to controls: 0 for no effect and ±100 for the full control effect; nearly all actives have a fitted effect of over 60% in size
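Two sequential reads on A549 ARE_Fluc cells exposed to compound for 18-24 h: a CellTiter-Fluor fluorescence read for viability, then a luciferase luminescence read for Nrf2/ARE activity.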
ATXN2 expr inh: ATXN2 expression inhibition; HEK-293 ATXN2-luciferase reporter, luminescence, 24 h; Potency, µM (series often up to 57 µM), inactives show at the top dose activity change, negative = inhibition, actives largely listed as inhibitors; 360,000 tested, 0.72% active; AID 1745845; also: % is scaled to controls: 0 for no effect and ±100 for the full control effect; nearly all actives have a fitted effect of over 55% in size
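ATXN2-luciferase reporter cells (luciferase flanked by upstream and downstream ATXN2 gene portions) were treated 24 h at 37 °C with compounds at up to 57 uM. SteadyGlo luminescence gave expression; GF-AFC fluorescence gave viability.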
ATXN viability: reduces viability in counter-screen for ATXN expression inhibitors. S2 cells (HEK-293 line with an ATXN2-luciferase reporter) viability, CellTiter-Fluor protease fluorescence, 24 h. Potency, µM (series often up to 56.7 µM), actives largely listed as cytotoxic. 400,000 tested, 0.49% active; also: nearly all actives have a fitted effect of over 40% in size
HepG2 tox: HepG2 cytotoxicity, counter-screen for TGF-b inhibitors; AID 588856; 410,000 tested, 0.76% active; HepG2 CAGA-GFP viability, ATP luminescence, 18 h; Potency, µM (series often up to 46.1 µM), without a hit: at the top dose activity change, negative = cytotoxicity, actives largely listed as cytotoxic
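CellTiter-Glo luminescence gave cytotoxicity after 18 hours at 37 degrees C. The cells were HepG2 CAGA-GFP in 1% FBS DMEM, stimulated with 500 pg/mL TGF-beta after compound addition. %Activity was normalised to no-cell wells (complete cell-killing) and DMSO (no toxicity), and curves were fitted and classified.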
TGFb SMAD3 inh: inhibitors of TGF-b signaling; HepG2 CAGA-GFP TGF-b/SMAD3 reporter, GFP fluorescence, 18 h; TGF-beta stimulated, 500 pg/mL final; Potency, µM (highest dose often 46.1 µM), without a hit: at the top dose activity, negative = inhibition, most hits filed as inhibitors; 410,000 tested, 1.2% active; also: % is scaled to controls: 0 for no effect and ±100 for the full control effect; nearly all actives have a fitted effect of over 65% in size
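HEPG2 CAGA-GFP reporter cells (1000/well, DMEM with 1% FBS) received compounds, then recombinant TGF-beta at 500 pg/mL final for 18 hours at 37 degrees C. Per-cell GFP summed per well was normalised to unstimulated and stimulated DMSO controls before curve fitting.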
* = called active by the depositor; i = inactive; ? = inconclusive; . = no result given; ! = a repeat was not active. Calls follow the shape of the dose curve; as a rule, active = well fitted curve in the direction sought with a large enough effect; inconclusive = small, poorly fitted or top-dose-only effect, or another doubt; inactive = no such curve, though single readings can be large; an effect the other way counts as inactive or inconclusive. Potency is read from the fitted curve at half-maximal effect.

SMILES | A549 viability | Nrf2 inh | ATXN2 expr inh | ATXN viability | HepG2 tox | TGFb SMAD3 inh
CC1=C(C(=O)OCC2CCCO2)C(c2cccc(C(F)(F)F)c2)C2=C(CC(c3ccco3)CC2=O)N1 (stereo not given) | ? | 23.1µM* | . | . | -22.1% | ?
CC[C@@]1(c2ccccc2OC)ON(c2ccccc2C(F)(F)F)C1=O | -10.7% | -27.4% | 22.4µM* | . | 14.1µM* | ?
C[C@@H](CSc1ccc(Br)cc1)CN1CC[C@H](C(C)(C)C)CCC1=O | 3.4% | ? | ? | ? | -54.1% | ?
CC[C@H](C)Cc1cn([C@@H](CCCN=C(NC(=O)OC(C)(C)C)NC(=O)OC(C)(C)C)C(=O)NCCCCCCCCCCC(=O)N2CCN(C(=O)OC(C)(C)C)CC2)nn1 | ? | ? | ? | 17.8µM* | -34.7% | ?
Cc1ccc(NC(=O)c2cc(S(=O)(=O)N3CCc4ccccc43)cn2C)c(Cl)c1 | -12.1% | ? | . | . | -7.0% | ?
COc1ccc(/C=N/NC(=O)c2cccc([N+](=O)[O-])c2)cc1OC(=O)c1ccc(C)cc1 | ? | 20.6µM* | 1.5% | i | -16.2% | -14.5%
O=C(Nc1ccc2c(c1)CCCN2C(=O)c1cccs1)c1cccc(F)c1 | 11.4% | ? | ? | ? | -33.1% | -16.1%
O=C(Nc1ccc2c(c1)CCCN2C(=O)c1cccs1)c1cccc(C(F)(F)F)c1 | -5.7% | . | ? | 35.5µM* | -10.4% | -7.5%
COc1ccc(OCCCC(=O)Nc2cccc(SC)c2)cc1 | 11.7% | ? | -12.4% | i | -6.4% | -8.6%
O=C(Nc1cccc(-c2nc3ncccc3o2)c1)c1ccc(-c2cccc(Cl)c2Cl)o1 | -6.2% | 5.8µM* | ? | ? | -3.7% | -15.8%
C#CCSc1nnc(C)c(C)n1 | 9.5% | 20.8% | 8.5% | i | -1.0% | ?
CCCNC(=O)C1(C)CCN(CCOc2ccc(Cl)cc2)C1 (stereo not given) | . | . | -13.8% | i | -13.8% | 2.3%
c1ccc(N=c2nc(-c3ccccc3)n(-c3ccccc3)s2)cc1 | -16.3% | ? | . | . | -83.6% | 2.82µM*
CC(C)c1ccccc1-n1c(SCC(=O)c2ccc3c(c2)NC(=O)CO3)nc2ccccc2c1=O | -19.5% | 2.91µM* | -35.0% | i | 6.9% | -3.5%
CCOc1ccc(S(=O)(=O)Nc2nc3ccccc3nc2Nc2ccc(OC)cc2)cc1 | -17.9% | 25.9µM* | 16.7% | i | -17.2% | -0.9%
COc1ccc(OC)c(C(C)NC(=S)NC2CCCCC2)c1 (stereo not given) | 0.1% | 18.4µM* | -12.9% | i | -19.1% | -14.3%
Cc1cc(NC(=O)CSc2nc3cc(Cl)ccc3o2)no1 | -0.7% | 9.4% | -4.4% | i | -10.7% | 1.3%
CCOC(=O)c1c(C)[nH]c(C(=O)N(C)CC(=O)Nc2ccc(OC)cc2)c1C | 0.5% | -11.1% | -12.7% | i | -3.4% | 6.3%
Cc1cccc(CNC(=O)C2CCN(c3nc4ccc(Cl)cc4[nH]3)CC2)c1 | -0.6% | . | . | . | -26.2% | -19.2%
Cc1cc(C)c(NC(=O)CSc2ccc3nnc(CCNC(=O)c4ccccc4)n3n2)c(C)c1 | 2.1% | 2.4% | 1.5% | i | -3.1% | -16.1%
Cc1cn([C@@H](CCCCNC(=O)OC(C)(C)C)C(=O)NCCCCCCCCCCC(=O)N2CCN(C(=O)OC(C)(C)C)CC2)nn1 | 16.4µM* | 10.3µM* | ? | 15.8µM* | -11.5% | 11.2µM*
CCOc1ccc(-n2nc3ccc(NC(=O)c4ccc(-c5cccc(Cl)c5)o4)cc3n2)cc1 | -15.5% | 14.6µM* | . | . | 12.5% | 11.8%
C1=C(c2ccc3c(c2)CN(Cc2cccn2-c2ncccn2)CCO3)Cc2ccccc21 | . | . | . | i | . | .
O=C(NCCCN1CCN(c2ccc(F)cc2)CC1)Nc1ccc(Cl)cc1 | 0.8% | 13.2% | ? | ? | -97.0% | ?
Fc1ccc2[nH]c3c(NCc4ccccc4)ncnc3c2c1 | -13.8% | 18.4µM* | ? | i | -31.9% | ?
SMILES | A549 viability | Nrf2 inh | ATXN2 expr inh | ATXN viability | HepG2 tox | TGFb SMAD3 inh
CC(C)CC(=O)NC(c1cccs1)c1ccc2cccnc2c1O (stereo not given) | ? | 20.6µM* | ? | i | 8.6% | ?
COc1c(C)cc(Br)cc1C(=O)Nc1cccc(-c2nc3ncccc3o2)c1 | -4.5% | -26.2% | 22.4µM* | 31.6µM* | -13.4% | -8.2%
Cc1cc(N/N=C2/CCCc3ccccc32)nc2ccccc12 | ? | ? | -2.6% | ? | 11.2µM* | 15.8µM*
Cc1cccc(N2CCN(C(=O)C3CCN(c4ncnc5c4nc4n5CCCCC4)CC3)CC2)c1C | ? | 20.6µM* | . | ? | -10.7% | ?
COc1cccc(C(=O)NCCCNC(=O)c2cccc(OC)c2)c1 | -4.0% | ? | 6.9% | i | 5.9% | 4.5%
O=c1cc(O)c(-c2ccc(Cl)cc2)c(Cl)[nH]1 | 3.6% | -3.2% | -10.2% | i | -5.4% | -7.7%
COc1ccc(C2=CSC3=C(C(=O)c4cccc(S(=O)(=O)N(C)C)c4)CCN23)cc1 | -2.7% | -22.7% | -16.5% | ? | -4.2% | 23.5%
Cc1cc(C)nc(Nc2nc(C(N)Cc3ccc(Cl)cc3)cs2)n1 (stereo not given) | . | . | ? | ? | -95.2% | 15.8µM*
O=C(NCC(=O)N1CCN(Cc2ccccc2)CC1)c1ccc(Cl)cc1 | -15.6% | 29.1µM* | -34.4% | i | 22.4% | 1.6%
CC(=O)NC(c1cccc(F)c1)c1nc(/C=C/c2ccccc2)cs1 (stereo not given) | . | . | -10.2% | i | -6.3% | 10.1%
CC(CCC(C)[n+]1cccc(C#N)c1)[n+]1cccc(C#N)c1 (stereo not given) | . | . | . | . | 3.4% | 20.4%
N=c1c2c(ccn1CCCc1ccccc1)Oc1ccc3ccccc3c1C2c1ccccc1 (stereo not given) | 14.6µM* | 14.6µM* | . | . | . | .
COc1ccc(-c2cc(C)no2)cc1S(=O)(=O)Nc1cccc(C(F)(F)F)c1 | 5.2% | 18.4µM* | . | . | -40.9% | ?
CCCCOc1c(C(=O)c2c(F)cc(C)cc2F)cnc2n[nH]cc12 | . | . | 9.68µM* | . | . | .
CC(C)CC1NC(=O)N(CC(=O)Nc2ccccc2-c2ccccc2)C1=O (stereo not given) | -8.5% | 8.3% | -13.2% | i | 7.6% | 20.8%
C[C@H](CO)N1C[C@H](C)[C@@H](CN(C)Cc2ccc(C(=O)O)cc2)Oc2c(NC(=O)C3CC3)cccc2C1=O | -6.6% | 4.7% | 2.9% | i | 5.8% | -4.8%
COc1ccc2[nH]c(=O)cc(C(=O)O)c2c1 | 7.5% | 7.7% | 0.9% | i | 0.0% | 0.0%
Cc1ccc2nc(-c3ccccc3)cn2c1 | -1.3% | 6.51µM* | 5.01µM* | i | -61.4% | -6.4%
